ELG1 repair inh: qHTS screen for small molecules that inhibit ELG1-dependent DNA repair in human embryonic kidney (HEK293T) cells expressing luciferase-tagged ELG1 | 330,000 compounds, 2.3% hits | Potency, µM (doses to about 46.1 µM), without a hit: top-dose activity change, negative = inhibition, actives largely listed as inhibitors | HEK293T ELG1-luciferase reporter, luminescence, 16 h; DNA damage induced by 5-fluorouridine; further: on the % scale 0 is the no-effect control and ±100 the full control effect; nearly all actives have a fitted effect of over 55% in size
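5-Fluorouridine DNA damage + compound/DMSO, 2,000 cells/well, 16 h, 37 °C/5% CO2. ONE-Glo, 30 min RT, luminescence. Readout = decrease in reporter signal.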
KB-3-1 tox: qHTS assay for MDR1-selective chemotherapeutics: Primary screen using the parental adenocarcinoma cell KB-3-1; KB-3-1 viability, CellTiter-Glo ATP luminescence, 72 h; Potency, µM (top dose mostly 46.1 µM), most hits filed as cytotoxic; 400,000 compounds, 1.4% hits; further: on the % scale 0 is the no-effect control and ±100 the full control effect; nearly all actives have a fitted effect of over 60% in size
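Multi-concentration cytotoxicity screen in KB-3-1 cells grown in DMEM lacking phenol red with 10% FBS. After 72 h at 37 °C with compound, ATP-dependent luminescence was recorded.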
SW480 rereplic: A quantitative high throughput screen for small molecules that induce DNA re-replication in SW480 colon adenocarcinoma cells | AID 624297, 2012 | 340,000 compounds, 1.8% hits | Potency, µM (highest dose often 46.1 µM), inactives show at the highest dose re-replication activation, usual class: activators | SW480 DNA re-replication, Hoechst DNA content imaging, 48 h; further: % of control where 0% means no effect; nearly all actives have a fitted effect of over 55% in size
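First, 250 cells per well were seeded. Next, compound or vehicle (23 nL) was pinned in, plates sat 48 hr at 37 C. Finally Hoechst was added for 40 min before fluorescence scanning.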
MCF10A rereplic: A quantitative high throughput screen for small molecules that induce DNA re-replication in MCF 10a normal breast cells; Potency, µM (highest dose often 46.1 µM), without a hit: at the highest dose activity, positive = re-replication, most hits filed as activators; 350,000 compounds, 2.9% hits; AID 624296, 2012; MCF 10A DNA re-replication, Hoechst nuclear intensity, 48 h; further: % of control where 0% means no effect; nearly all actives have a fitted effect of over 50% in size
KB-V1 MDR tox: qHTS assay for MDR1-selective chemotherapeutics: Primary screen using the drug-selected MDR subline cells KB-V1. KB-V1 MDR cells viability, CellTiter-Glo, 72 h. 400,000 compounds, 3.4% hits. Potency, µM (top dose mostly 46.1 µM), hits mostly cytotoxic; further: on the % scale 0 is the no-effect control and ±100 the full control effect; nearly all actives have a fitted effect of over 60% in size
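In this primary screen, KB-V1 cells overexpressing P-gp are incubated with library compounds (lowest to highest concentration) for 72 h at 37 degrees C before a luminescent ATP viability read.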
* hit, by the source's call; i = inactive; ? = inconclusive; . = no result given. Rows were chosen to be rich in hits. Some 8.1% of all compounds tested hit in one or more screens of this group. The call rests on the fitted dose curve; in most records, active means well fitted curve in the direction sought with a large enough effect; inconclusive means small, poorly fitted or top-dose-only effect, or another doubt; inactive means no such curve, though single readings can be large; an effect the other way counts as inactive or inconclusive. Potency means the concentration at half of the fitted maximal effect.

SMILES	ELG1 repair inh	KB-3-1 tox	SW480 rereplic	MCF10A rereplic	KB-V1 MDR tox
COc1ccc(N2CC(C)Cn3c2nc2c3c(=O)n(Cc3ccccc3)c(=O)n2C)c(OC)c1 (stereo unspecified)	18µM*	i	14%	17%	i
COc1ccc(/C(C)=N/NC(=O)c2nnn(-c3nonc3N)c2CN(C)c2ccccc2)cc1	-4%	i	-9%	4%	i
O=S(=O)(Nc1nc2ccccc2[nH]1)c1ccc(Cl)cc1	0%	i	-7%	0%	?
CC(NC(=O)CCNC(=O)c1ccco1)c1ccccc1 (stereo unspecified)	11%	i	5%	6%	i
Cc1nc(N2CCN(Cc3ccccc3)CC2)c(C#N)c2c1COC(C)(C)C2	7.3µM*	i	12%	6%	?
Cc1ccc(O)c(C2=Nc3ccccc3N=C(c3cccs3)C2)c1	14%	?	3%	21µM*	15µM*
COc1ccc(NC(=O)CN(c2ccc([N+](=O)[O-])cc2)S(=O)(=O)c2ccccc2)cc1	?	i	?	?	16µM*
CCN(CC(=O)Nc1ccccc1C(F)(F)F)C(=O)c1ccc(NC(=O)c2cccs2)cc1	.	i	.	.	i
COc1ccc(CN(C(C)=O)c2cc(C)c([N+](=O)[O-])cc2OC)cc1OC	.	i	.	.	?
CCc1ccccc1N(C)S(=O)(=O)c1ccc(-c2cc(C)no2)s1	-5%	?	17%	2.3µM*	?
Cn1c(=O)c2c(ncn2Cc2cccc(Cl)c2)n(C)c1=O	-23%	?	5%	-5%	?
Cc1ccc(-n2cc(CN3CCC(O)(c4ccccn4)CC3)c(-c3ccc(F)cc3)n2)cc1	18µM*	i	?	?	?
c1ccc(Cn2c[n+](Cc3ccccc3)c3ccccc32)cc1	-5%	23µM*	-1%	1%	i
C#CCNC(=O)C1=C[C@H](C(C)(C)C)C[C@H](OCCCCO)O1	.	i	2%	5%	i
COc1ccc(CN(C(=O)c2oc3cc(C)ccc3c2C)C2CCS(=O)(=O)C2)cc1OC (stereo unspecified)	13µM*	i	-5%	3%	i
CCOC(=O)c1c(C)n(OC)c2ccc3c(no[n+]3[O-])c12	7%	i	-7%	-3%	i
CCc1ccccc1N(C(=O)c1cccs1)C1C=CS(=O)(=O)C1 (stereo unspecified)	-5%	i	?	2.6µM*	i
Cc1ccc(NC(=O)c2c(C)nc3sc(C(=O)NC4CCCC4)c(N)c3c2-c2ccco2)c(C)c1	20%	i	19%	16%	i
COCCn1c(C)cc(O)c(C(c2ccc(Cl)cc2)N2CCN(c3ccccc3)CC2)c1=O (stereo unspecified)	.	i	.	.	i
Cc1ccc(C)c(Nc2nc3ccccc3n3cnnc23)c1	4%	i	-17%	10%	i
CS(=O)(=O)Nc1cccc(NC(=O)C2Cc3c(-c4cccc(F)c4)ccnc3O2)c1 (stereo unspecified)	.	6.5µM*	.	.	?

High-throughput results: PubChem BioAssay, National Center for Advancing Translational Sciences (NCATS)
